Inconclusive results are not listed. Activity calls are given as the source filed them. Unless noted, the call rests on the fitted dose curve.

Data on six compounds can be found in PubChem BioAssay (NCATS).

Assay [1] concerns the target Estrogen receptor (Homo sapiens) (UniProt P03372). In words: qHTS assay for small molecule antagonists of estrogen receptor alpha signaling (AID 588513; active means well fitted curve in the direction sought with a large enough effect in the signal ratio, with a control signal flat, not every such curve was filed as active; the % refers to the signal ratio; further: on the % scale 0 is the no-effect control and ±100 the full control effect). In short, it runs like this: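 ER-alpha-UAS-bla GripTite HEK 293 cells in 2% charcoal/dextran-treated FBS medium; compounds titrated (1:2, duplicate), then stimulated with 0.5 nM 17-beta-estradiol for 18 h at 37C. CCF4 beta-lactamase fluorescence; Hill-fit IC50 and efficacy.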

The target is the same in assay [2]. In words: qHTS assay for small molecule agonists of estrogen receptor alpha signaling (AID 588514).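 Further: 0% = vehicle only and 100% = reference agonist; nearly all actives have a fitted effect of over 70% in size.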 The method in brief:
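Reporter-gene assay. […] controls beta-lactamase in HEK 293 GripTite cells; after 18 hrs with compound, CCF4 substrate is added for 2 hrs and fluorescence is read.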

Assay [3] is described as follows: qHTS assay for small molecule antagonists of peroxisome proliferator-activated receptor delta signaling (AID 588535).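 Further: cells co-treated with a PPAR-delta agonist as stimulator during compound exposure.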 The conditions noted are these: HEK293T PPARd-UAS-bla, beta-lactamase FRET ratio, 18 h; 460 nm channel. The method in brief:
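Cell-based beta-lactamase assay in antagonist mode: 4000 HEK293T PPAR-delta-UAS-bla cells per well, 5 hr preincubation then 18 hr compound incubation at 37 C. IC50 obtained by Hill equation fitting.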
For orientation: Quantitative high-throughput screening tests each substance at several concentrations.

Assay [4] deals with Peroxisome proliferator-activated receptor gamma (Homo sapiens) (UniProt P37231). In words: qHTS assay for small molecule agonists of peroxisome proliferator-activated receptor gamma signaling (AID 588536; active means well fitted curve in the direction sought with a large enough effect in the signal ratio, with a control signal flat, not every such curve was filed as active; the % refers to the signal ratio;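 further: 0% = DMSO basal wells and 100% = rosiglitazone at 2 µM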). The method in brief: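 GeneBLAzer PPAR-gamma-UAS-bla HEK293 cells in 1% charcoal/dextran-treated FBS medium were treated 16 h at 37 C with compounds. Beta-lactamase activity was read by CCF4 ratio (460/530 nm). Response was normalized to 2 uM rosiglitazone (100%) and DMSO, then Hill-fitted for EC50 and efficacy.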

Assay [5] has the same target. In words: qHTS assay for small molecule antagonists of peroxisome proliferator-activated receptor gamma signaling (AID 588537; active means well fitted inhibition curve with a large enough effect in the signal ratio, with a control signal flat, not every such curve was filed as active; the % refers to the signal ratio;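 further: reporter cells co-stimulated with 50 nM rosiglitazone agonist during compound treatment; % of control where 0% means no effect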). In short, it runs like this: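 Inhibitors of agonist-stimulated UAS-bla reporter activity were sought in HEK293 cells; rosiglitazone (50 nM) defined full signal and DMSO baseline. Curves fitted to Hill model gave IC50 and efficacy.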
In assay [6] the target is Vitamin D3 receptor (Homo sapiens) (UniProt P11473). Kind of assay: qHTS assay for small molecule antagonists of vitamin D receptor signaling (AID 588541).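 Further: receptor activated by calcitriol during compound treatment; series mostly up to about 77 µM; on the % scale 0 is the no-effect control and ±100 the full control effect.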 In short, it runs like this: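 Antagonist-mode beta-lactamase reporter assay: HEK293T VDR-UAS-bla cells were exposed to titrated compound alongside 1-alpha,25-dihydroxyvitamin D3 at 3 nM final for 16 h. Values were normalized to the 50 nM agonist control and DMSO basal, with IC50 and efficacy from Hill equation fits.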

A short description of assay [7]: qHTS assay for small molecule agonists of retinoid X receptor alpha signaling (AID 588544). Further: potency means the concentration at half of the fitted maximal effect.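 On activation: 0% = DMSO basal wells and 100% = reference agonist.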 The conditions noted are these: HEK293T RXRa-UAS-bla, beta-lactamase reporter, 18 h; 530 nm emission.
Assay [8] deals with Retinoic acid receptor RXR-alpha (Homo sapiens) (UniProt P19793). The description is as above.
Assay [9] addresses Thyroid hormone receptor beta (Homo sapiens) (UniProt P10828). Kind of assay: qHTS assay for small molecule agonists of thyroid hormone receptor beta signaling (AID 588545).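 Further: 0% = DMSO only and 100% = 10 nM T3.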 In short, it runs like this:
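Beta-lactamase reporter activity under TR response element control is measured in HEK 293 cells after 18 hrs compound exposure. Signal is ratiometric CCF4 fluorescence, 460/530 nm.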

A short description of assay [10]: qHTS assay for small molecule antagonists of retinoid X receptor alpha signaling (AID 588546; active means well fitted inhibition curve with a large enough effect in the signal ratio, with a control signal flat, not every such curve was filed as active; the % refers to the signal ratio;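 further: cells stimulated with 9-cis-retinoic acid as agonist; on the % scale 0 is the no-effect control and ±100 the full control effect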). The conditions noted are these: HEK293T RXRa-UAS-bla, beta-lactamase ratio, antagonist mode; measured here: W530 green channel, cytotoxicity proxy. In short, it runs like this:
(§1)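 Beta-lactamase reporter inhibition, read as CCF4 fluorescence ratio (ex 405, em 460/530 nm) after 2 h at RT. HEK293T UAS-bla cells, 2500/well, were stimulated with 9-cis-RA at 500 or 100 nM final alongside test compound for 18 h at 37 C.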

Assay [11] concerns the target Retinoic acid receptor RXR-alpha (Homo sapiens) (UniProt P19793). The assay is described as above. The conditions noted are these: HEK293T RXRa-UAS-bla, beta-lactamase ratio, antagonist mode. The method in brief:
as §1

A short description of assay [12]: qHTS assay for small molecule activators of the nuclear factor-kappa B (NF-kB) signaling pathway (AID 651749; active means well fitted activation curve with a large enough effect in the signal ratio; the % refers to the signal ratio; further: series mostly up to about 77 µM; % of control where 0% means no effect). The following applies: NF-kB-bla ME-180 cells, beta-lactamase FRET ratio, 16 h; activation: stronger effect = higher value. The method in brief:
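Stably transfected ME-180 line; NF-kB response element upstream of beta-lactamase. Treatment: compound or DMSO, 16 hr. Detection: fluorescent FRET substrate.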

The nature of assay [13]: qHTS assay for environmental chemicals that activate the Aryl hydrocarbon Receptor (AhR) signaling pathway (AID 651777; active means well fitted curve in the direction sought with a large enough effect; an effect the other way counts as inactive or inconclusive; further: % of control where 0% means no effect; nearly all actives have a fitted effect of over 15% in size). The following applies: 1A2-DRE human hepatoma cells, luciferase, 24 h; activation: stronger effect = higher value. In short, it runs like this:
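Human hepatoma 1A2-DRE cells, stably carrying a dioxin response element and CYP1A2 promoter driving luciferase, were exposed to compounds for 24 hr at 37 C and 5% CO2. Luciferase signal was then read after 30 min One-Glo at room temperature.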

Assay [14] concerns the target Peroxisome proliferator-activated receptor alpha (Homo sapiens) (UniProt Q07869). In words: qHTS assay for small molecule agonists of the peroxisome proliferator-activated receptor alpha (PPARalpha) signaling pathway (AID 651778; active means well fitted curve in the direction sought with a large enough effect; an effect the other way counts as inactive or inconclusive; further: % of control where 0% means no effect). The conditions noted are these: PathHunter PPARalpha complementation, chemiluminescence, 6 h; max response: stronger effect = higher value. The method in brief: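 Chemiluminescence from complemented enzyme reported PPARalpha activation in cells after 6 hr of compound treatment at 37 C. The detection reagent was incubated for 60 min at room temperature, and compounds were scored as agonists.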

A short description of assay [15]: qHTS assay for small molecule agonists of the antioxidant response element (ARE) signaling pathway measured by Nrf2-dependant transcriptional activity - cell viability counter screen (AID 720653; active means well fitted curve in the direction sought with a large enough effect in the repeat runs; an effect the other way counts as inactive or inconclusive; further: on the % scale 0 is the no-effect control and ±100 the full control effect). The conditions noted are these: ARE-bla HepG2 viability, CellTiter-Glo ATP luminescence, 16 h; max response: stronger effect = lower value. In short, it runs like this:
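Cytotoxicity counter screen: intracellular ATP quantified by CellTiter-Glo luminescence in the same ARE-bla HepG2 plates, after 16 h compound exposure and a 2 h beta-lactamase substrate step.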

Assay [16] is described as follows: qHTS assay for cell viability of HEK293 cells (AID 743288; active means well fitted curve in the direction sought with a large enough effect; an effect the other way counts as inactive or inconclusive; further: on the % scale 0 is the no-effect control and ±100 the full control effect; nearly all actives have a fitted effect of over 50% in size). The following applies: ATP luminescence (CellTiter-Glo), 18 h; max response: stronger effect = lower value. The method in brief:
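Parental HEK293 cells, 2,000 per well, preincubated at least 5 h at 37 C, then exposed to compounds in DMSO for 18 h at 37 C. Viability by CellTiter-Glo ATP luminescence after 30 min at room temperature.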

Assay [17] can be described thus: qHTS assay for cell viability of the p53RE-bla HCT-116 cell line (AID 743292; active means well fitted curve in the direction sought with a large enough effect; an effect the other way counts as inactive or inconclusive; further: on the % scale 0 is the no-effect control and ±100 the full control effect; nearly all actives have a fitted effect of over 55% in size). In short, it runs like this:
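CellSensor p53RE-bla HCT-116 cells, 4,000/well, preincubated 5 h at 37 C, then exposed to compounds in DMSO for 16 h at 37 C. Viability read as CellTiter-Glo luminescence (intracellular ATP) after 30 min at room temperature.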

The target of assay [18] is Nuclear receptor subfamily 1 group I member 2 (Rattus norvegicus) (UniProt Q9R1A7). In words: qHTS assay for small molecule activators of the rat pregnane X receptor (rPXR) signaling pathway (AID 651751; call rule not given here; further: 0% is about no effect). The conditions noted are these: rPXR reporter cells, luciferase (One-Glo), 24 h.
The nature of assay [19]: qHTS assay for small molecule activators of the human pregnane X receptor (PXR) signaling pathway (AID 720659; call rule not given here; further: 0% is about no effect).
In assay [20] the target is Vitamin D3 receptor (Homo sapiens) (UniProt P11473). In words: qHTS assay for small molecule agonists of vitamin D receptor signaling (AID 588543).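 Further: 0% = DMSO basal and 100% = reference agonist control.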 In short, it runs like this:
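VDR-UAS-bla HEK293T cells, 2000/well, 2% charcoal-stripped FBS; compound titration 16 h at 37 C; CCF4 beta-lactamase ratio read. Normalized to 50 nM 1-alpha,25-dihydroxyvitamin D3 (100%) and DMSO; Hill fit gives EC50, efficacy.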

Vitamin D3 receptor (Homo sapiens), sequence (P11473 whole entry, looked up): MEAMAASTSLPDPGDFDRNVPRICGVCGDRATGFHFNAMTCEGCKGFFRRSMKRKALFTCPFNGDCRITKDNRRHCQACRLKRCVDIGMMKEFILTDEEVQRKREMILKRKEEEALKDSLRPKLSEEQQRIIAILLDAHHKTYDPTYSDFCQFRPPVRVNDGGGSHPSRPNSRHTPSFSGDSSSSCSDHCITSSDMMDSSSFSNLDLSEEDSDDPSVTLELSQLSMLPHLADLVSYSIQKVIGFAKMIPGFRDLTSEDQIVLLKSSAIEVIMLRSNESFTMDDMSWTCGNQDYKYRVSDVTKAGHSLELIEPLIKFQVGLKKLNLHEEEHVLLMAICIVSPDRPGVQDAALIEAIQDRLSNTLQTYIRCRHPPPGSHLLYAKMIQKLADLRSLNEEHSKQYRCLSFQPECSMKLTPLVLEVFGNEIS
Peroxisome proliferator-activated receptor alpha (Homo sapiens), sequence (Q07869 whole entry, looked up): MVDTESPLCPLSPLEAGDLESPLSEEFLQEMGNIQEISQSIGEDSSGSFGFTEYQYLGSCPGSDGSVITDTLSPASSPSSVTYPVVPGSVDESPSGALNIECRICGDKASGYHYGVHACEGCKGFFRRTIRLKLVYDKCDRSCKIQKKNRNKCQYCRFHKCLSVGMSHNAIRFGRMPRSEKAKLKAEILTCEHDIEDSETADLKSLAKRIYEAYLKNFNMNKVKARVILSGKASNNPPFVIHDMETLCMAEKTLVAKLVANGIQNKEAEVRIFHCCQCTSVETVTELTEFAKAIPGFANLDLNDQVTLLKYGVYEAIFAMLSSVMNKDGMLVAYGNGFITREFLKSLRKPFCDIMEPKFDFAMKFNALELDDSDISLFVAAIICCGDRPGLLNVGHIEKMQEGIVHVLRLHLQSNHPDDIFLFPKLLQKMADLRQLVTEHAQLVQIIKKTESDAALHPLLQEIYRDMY
Thyroid hormone receptor beta (Homo sapiens), sequence (P10828 whole entry, looked up): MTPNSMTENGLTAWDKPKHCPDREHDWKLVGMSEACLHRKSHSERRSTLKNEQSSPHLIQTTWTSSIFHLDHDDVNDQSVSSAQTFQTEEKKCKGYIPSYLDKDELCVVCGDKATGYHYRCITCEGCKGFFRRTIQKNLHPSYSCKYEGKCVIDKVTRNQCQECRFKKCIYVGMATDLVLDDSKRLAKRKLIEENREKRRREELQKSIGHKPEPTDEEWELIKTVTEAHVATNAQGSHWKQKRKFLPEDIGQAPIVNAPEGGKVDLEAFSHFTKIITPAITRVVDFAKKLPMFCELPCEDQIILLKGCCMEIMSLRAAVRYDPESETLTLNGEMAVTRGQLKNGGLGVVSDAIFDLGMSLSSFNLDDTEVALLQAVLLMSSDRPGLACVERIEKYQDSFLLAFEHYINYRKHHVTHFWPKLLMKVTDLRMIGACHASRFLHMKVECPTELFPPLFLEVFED
Estrogen receptor (Homo sapiens), sequence (P03372 whole entry, looked up): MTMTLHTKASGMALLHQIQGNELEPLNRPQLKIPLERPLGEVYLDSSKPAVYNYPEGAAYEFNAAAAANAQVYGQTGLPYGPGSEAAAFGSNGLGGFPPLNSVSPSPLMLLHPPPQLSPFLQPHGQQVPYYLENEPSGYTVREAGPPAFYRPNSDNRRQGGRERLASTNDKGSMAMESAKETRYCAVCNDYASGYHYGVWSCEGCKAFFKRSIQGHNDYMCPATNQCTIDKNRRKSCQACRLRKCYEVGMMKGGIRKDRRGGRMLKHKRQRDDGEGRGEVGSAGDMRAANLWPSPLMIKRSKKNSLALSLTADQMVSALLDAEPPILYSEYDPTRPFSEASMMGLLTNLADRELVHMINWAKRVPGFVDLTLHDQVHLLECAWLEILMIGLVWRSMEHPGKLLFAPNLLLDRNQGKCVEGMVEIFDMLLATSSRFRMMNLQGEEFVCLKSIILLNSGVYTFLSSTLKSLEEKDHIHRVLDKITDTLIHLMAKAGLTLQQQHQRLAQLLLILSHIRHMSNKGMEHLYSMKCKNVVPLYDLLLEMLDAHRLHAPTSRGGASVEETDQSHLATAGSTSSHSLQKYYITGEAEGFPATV
Peroxisome proliferator-activated receptor gamma (Homo sapiens), sequence (P37231 whole entry, looked up): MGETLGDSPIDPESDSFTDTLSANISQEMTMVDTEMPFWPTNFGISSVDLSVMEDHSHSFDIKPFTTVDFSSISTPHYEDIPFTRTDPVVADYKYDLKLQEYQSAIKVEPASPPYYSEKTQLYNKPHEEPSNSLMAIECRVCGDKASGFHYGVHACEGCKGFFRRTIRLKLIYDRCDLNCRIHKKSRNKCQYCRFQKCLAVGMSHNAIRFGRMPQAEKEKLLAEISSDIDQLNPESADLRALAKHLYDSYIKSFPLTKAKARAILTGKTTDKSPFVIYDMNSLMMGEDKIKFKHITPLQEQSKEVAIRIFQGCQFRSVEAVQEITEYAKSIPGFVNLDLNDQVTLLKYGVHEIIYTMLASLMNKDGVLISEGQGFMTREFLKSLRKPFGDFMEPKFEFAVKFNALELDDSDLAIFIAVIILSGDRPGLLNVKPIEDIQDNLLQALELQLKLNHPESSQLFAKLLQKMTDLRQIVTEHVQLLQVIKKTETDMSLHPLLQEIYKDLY
Retinoic acid receptor RXR-alpha (Homo sapiens), sequence (P19793 whole entry, looked up): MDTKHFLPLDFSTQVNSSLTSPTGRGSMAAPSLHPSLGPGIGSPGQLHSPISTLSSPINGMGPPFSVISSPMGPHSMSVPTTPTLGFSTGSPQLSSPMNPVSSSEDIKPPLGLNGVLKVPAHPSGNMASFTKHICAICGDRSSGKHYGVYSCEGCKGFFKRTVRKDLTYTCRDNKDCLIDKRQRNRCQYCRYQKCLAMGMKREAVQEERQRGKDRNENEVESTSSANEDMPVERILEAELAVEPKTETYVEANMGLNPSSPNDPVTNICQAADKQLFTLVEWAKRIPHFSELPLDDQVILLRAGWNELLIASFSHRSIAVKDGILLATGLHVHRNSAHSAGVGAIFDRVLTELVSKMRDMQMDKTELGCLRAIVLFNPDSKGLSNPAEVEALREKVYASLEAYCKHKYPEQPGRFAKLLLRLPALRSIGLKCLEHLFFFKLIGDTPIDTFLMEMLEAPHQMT
Nuclear receptor subfamily 1 group I member 2 (Rattus norvegicus), sequence (Q9R1A7 whole entry, looked up): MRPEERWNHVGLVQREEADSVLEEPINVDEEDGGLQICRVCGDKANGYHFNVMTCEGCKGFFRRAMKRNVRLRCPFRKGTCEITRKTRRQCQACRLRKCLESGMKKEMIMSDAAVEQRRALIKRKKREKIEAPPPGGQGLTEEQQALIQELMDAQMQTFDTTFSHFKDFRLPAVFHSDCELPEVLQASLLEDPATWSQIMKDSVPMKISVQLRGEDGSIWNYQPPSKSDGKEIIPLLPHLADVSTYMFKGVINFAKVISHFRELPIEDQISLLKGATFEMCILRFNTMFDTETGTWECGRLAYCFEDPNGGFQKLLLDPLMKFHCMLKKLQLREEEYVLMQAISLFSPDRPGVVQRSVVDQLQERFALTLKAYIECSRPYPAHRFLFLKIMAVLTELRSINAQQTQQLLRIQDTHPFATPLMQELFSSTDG

`O=C1CCCC/C=C/CCCCCCCCCO1`: the Potency entry in assay [1], in assay [2], in assay [5], in assay [6], in assay [8] and in [9] was “inactive” throughout. Also, the Potency result in assay [17] was “inactive”. Besides, the max response in assay [3] was -0.124%; in assay [7], -14.2%; in assay [10] it was -16.9%; in assay [11], 5.91% (inactive); in assay [14] it was 11.1% (inactive); in assay [15], 0.0367% (inactive). Further, the max response in assay [16] was 4.39% (inactive); in assay [18], -0.578% (inactive). In addition, the outcome in assay [4] and in [19] was inactive. Moreover, the activation in [12] was -0.561% (inactive); in assay [13] it was -0.496% (inactive).

`CCCCCCCCCCCCCCCCCCN`: the Potency result in assay [1], in assay [2], in [6], in assay [9] and in assay [17] was “inactive” throughout. Also, the max response in [3] is 13.6%; in assay [7] it was -24%; in assay [10], -8.83%; in assay [11], 4.01% (inactive); in assay [14], 0.121% (inactive); in assay [15], -7.69% (inactive). For the same compound, in assay [18], the max response was -2.88% (inactive). In addition, the compound was classed as inactive in assay [20] and in assay [19]. Besides, in assay [8], the Potency is 15.8 µM (active). Besides, the activation in [12] was 0.495% (inactive); in assay [13], 0.284% (inactive).

Consider `CC(C)(C)c1cccc(C(C)(C)C)c1O`, for which the Potency result in assay [1], in [2], in assay [5], in assay [8], in assay [9] and in assay [17] was “inactive” in each case. In addition, the max response was -24.3% in assay [3]; -8.93% in assay [7]; -10.7% in assay [10]; -0.1% (inactive) in [11]; -2.21% (inactive) in assay [14]; -3.7% (inactive) in [15]. In addition, the max response in assay [16] was 0.51% (inactive); in assay [18], 0.577% (inactive). The result in assay [4] and in assay [19] was inactive. The figures for the activation in [12] and in [13] were -0.872% (inactive) and 0.241% (inactive), respectively.

For the compound `CCCCC(CC)C(=O)OCCOCCOCCOC(=O)C(CC)CCCC` (stereo not given), the Potency entry in assay [1], in [2], in assay [5], in assay [6], in assay [8] and in [9] was “inactive” each time. The Potency entry in [17] is “inactive”. Also, the max response is 37.3% in [3]; 18.8% in assay [7]; -5.42% in assay [10]; 0.387% (inactive) in [14]; 1.57% (inactive) in assay [15]; -11.7% (inactive) in assay [16]. For the same compound, the max response in [18] was 4.7% (inactive). Also, the compound was called inactive in [4], in [20] and in assay [19]. In assay [12], the activation is -6.56% (inactive).

For the compound `O=C(O)c1ccc2c(c1)C(=O)OC2=O`, the Potency result in assay [1], in assay [2], in assay [6], in [8], in [9] and in assay [17] was “inactive” in each case. Also, the compound was called inactive in assay [4] and in assay [20]. The max response in assay [7] was -9.87%; in assay [10], -2.35%; in assay [14] it was -0.399% (inactive); in assay [15], -5.37% (inactive); in assay [18] it was 0.711% (inactive). For the same compound, the activation in assay [12] was 0.891% (inactive); in assay [13] it was 1.29% (inactive).

As for `Cc1ccc(C(=O)c2ccccc2)cc1`, the Potency result in assay [1], in assay [2], in assay [5], in [6], in [8] and in [9] was “inactive” throughout. In assay [17], the Potency result was “inactive”. The max response in assay [3] was -13.1%; in assay [7], 0.662%; in assay [10] it was 9.26%; in [11] it was -15.9% (inactive); in [14] it was -3.56% (inactive); in assay [15], -0.957% (inactive). In addition, the max response in assay [16] was -2.28% (inactive); in [18], 3.11% (inactive). In addition, in assay [4], the call was inactive. Besides, the values for the activation in [12] and in assay [13] were 0.979% (inactive) and -0.234% (inactive), respectively.
